SRC1 TRFRET art – TR-FRET artefact, counter-screen to PPARgamma/SRC-1 agonist assay; TR-FRET detection artefact counter-screen, emission ratio; hits give high values; TR-FRET ratio at 8 µM; actives 0.34% (n = 99,000); in the data active = TR-FRET ratio above about 2300
PPARg SRC2 recr – PPARgamma-driven SRC-2 recruitment agonism; P37231; PPARgamma LBD-SRC-2 recruitment, biochemical; activation, % at 8 µM; actives 0.34% (n = 200,000); AID 1032; in the data active = activation above about 22%
Target sequence (P37231 whole entry, looked up, the tested form may be a part): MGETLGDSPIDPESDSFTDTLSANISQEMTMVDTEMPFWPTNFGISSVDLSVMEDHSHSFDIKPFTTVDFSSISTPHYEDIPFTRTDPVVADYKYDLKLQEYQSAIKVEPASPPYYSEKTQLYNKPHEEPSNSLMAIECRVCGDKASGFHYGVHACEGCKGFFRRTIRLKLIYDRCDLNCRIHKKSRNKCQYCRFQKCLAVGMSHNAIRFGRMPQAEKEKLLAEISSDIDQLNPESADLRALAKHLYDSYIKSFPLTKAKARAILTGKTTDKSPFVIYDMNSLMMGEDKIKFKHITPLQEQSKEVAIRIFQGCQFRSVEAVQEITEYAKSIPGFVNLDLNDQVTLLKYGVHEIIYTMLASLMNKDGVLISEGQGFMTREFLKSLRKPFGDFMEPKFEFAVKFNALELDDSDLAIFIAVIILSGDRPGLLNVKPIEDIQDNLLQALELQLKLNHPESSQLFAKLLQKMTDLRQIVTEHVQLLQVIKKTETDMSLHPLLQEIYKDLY
TR-FRET SRC-2 ct – flags TR-FRET format artefacts in PPARgamma SRC-2 recruitment agonist screen | AID 1049 | actives 0.4% (n = 200,000) | TR-FRET ratio at 8 µM | TR-FRET artefact counter-screen; hits give high values
PPARg SRC-1 ag – promotes SRC-1 coactivator recruitment by human PPARgamma; P37231; activation, % at 8 µM; PPARgamma-SRC-1 coactivator recruitment biochemical assay; actives 0.41% (n = 200,000); in the data active = activation above about 19%
SRC3 TRFRET art – flags TR-FRET format artefacts in PPARgamma SRC-3 recruitment agonist screen; TR-FRET artefact counter-screen, PPARgamma/SRC-3 format; hits give high values; TR-FRET ratio at 8 µM; actives 0.39% (n = 99,000); AID 1048
PPARg SRC3 recr – PPARgamma-driven SRC-3 recruitment agonism | P37231 | biochemical PPARgamma/SRC-3 coactivator recruitment assay | activation, % at 8 µM | actives 0.26% (n = 200,000) | AID 731; in the data active = activation above about 23%
Large screens that a line does not name were inactive. Hits are enriched below; roughly 0.9% of the tested compounds scored in any of these assays. Cut-off read from the data, not from the text of the source, unless noted: active = TR-FRET ratio above about 2000; inactive = the rest.

O=C(N/N=C/C(Br)=C/c1ccccc1)NC1CCCCC1	none
COc1ccc(Cc2noc(CN(C)CC(O)c3ccccc3)n2)cc1OC (configuration not stated)	none
CC1=[N+](C)N(c2ccccc2)C(=O)C1N=Cc1c(Cl)cccc1Cl (configuration not stated)	none
COc1cccc(C2C(C(=O)c3cccs3)=C(O)C(=O)N2CCN(C)C)c1OC (configuration not stated)	none (no result: SRC1 TRFRET art, SRC3 TRFRET art)
CCOC(=O)Cc1csc(NC(=O)c2csc(C)c2)n1	none (no result: SRC1 TRFRET art, SRC3 TRFRET art)
Cn1c(=O)c2c(nc(-n3ccnc3)n2Cc2ccc([N+](=O)[O-])cc2)n(C)c1=O	none (no result: SRC1 TRFRET art, SRC3 TRFRET art)
Cc1ccc(NC(=O)CSc2ncnc3ccccc23)cc1S(=O)(=O)N1CCCCCC1	SRC3 TRFRET art 2506
CCCCc1ccc(/C=C(\C#N)C(N)=S)s1	none
O=C(CCC1CCCN(C(=O)C2=CCCCC2)C1)N1CCN(c2ccccn2)CC1 (configuration not stated)	PPARg SRC-1 ag 25
CCOC(=O)CC(NC(=O)Cn1nnc(-c2ccccc2)n1)c1ccc(OC)cc1 (configuration not stated)	none
O=c1c2sccc2[nH]c(=S)n1Cc1ccccc1	none
COc1ccc2[nH]c3c(=O)n(CCCCCC(=O)NCCC(C)C)c(=S)[nH]c3c2c1	none
C#CCSc1nnc(-c2ccccc2)c(=O)[nH]1	PPARg SRC2 recr 22 (no result: SRC1 TRFRET art, SRC3 TRFRET art)
S=c1nc(SCc2ccccc2)[nH]c2ccccc12	SRC1 TRFRET art 2318, TR-FRET SRC-2 ct 2041
Cc1nc2cc(C(F)(F)F)ccc2n1C	none
Fc1ccc2nc(Nc3nc4cc5c(cc4s3)OCO5)sc2c1	none
COc1ccc(C2CC(c3ccccc3)=NN2C(=O)COC(=O)c2cnc(Cl)c(Cl)c2)cc1 (configuration not stated)	none
O=C(CCSc1ccc(Cl)cc1)N1CCN(c2ncccn2)CC1	none (no result: SRC1 TRFRET art, SRC3 TRFRET art)
COc1ccc(-c2oc3ncnc(NCCCN4CCOCC4)c3c2-c2ccc(OC)cc2)cc1	none (no result: SRC1 TRFRET art, SRC3 TRFRET art)
O=C(COC(=O)c1ccccc1NC(=O)c1ccco1)NC1CC1	TR-FRET SRC-2 ct 2060
O=C(c1cc2sccc2n1Cc1ccc(F)cc1)N1CCN(c2nc3ccccc3s2)CC1	TR-FRET SRC-2 ct 2655 (no result: SRC1 TRFRET art, SRC3 TRFRET art)
COc1ccc(NC(=O)CSc2ccc3c4c(cccc24)C(=O)c2ccccc2-3)cc1	PPARg SRC3 recr 42.8 (no result: SRC1 TRFRET art, SRC3 TRFRET art)
Cc1occc1C(=O)N/N=C/c1ccc(Br)s1	PPARg SRC-1 ag 22.2
Cc1ccc(OCC(=O)NNC(=O)CSc2ncnc3sc(C)c(C)c23)cc1	none
N#CC(C#N)=c1ccc2c(c1)NC1(CCCCC1)N=2	PPARg SRC2 recr 28, PPARg SRC-1 ag 39, PPARg SRC3 recr 29 (no result: SRC1 TRFRET art, SRC3 TRFRET art)
CCOC(=O)C1CCCN(S(=O)(=O)c2cc(Br)cc3c2N(C(=O)C2CC2)CC3)C1 (configuration not stated)	PPARg SRC-1 ag 25.5
CCOC(=O)c1c(-c2ccccc2)csc1NC(=O)c1cc(S(=O)(=O)N2CCOCC2)ccc1C	SRC3 TRFRET art 2203
CCCCC(=O)Nc1nc2ccc3nc(C)sc3c2s1	TR-FRET SRC-2 ct 1978 (no result: SRC1 TRFRET art, SRC3 TRFRET art)
CCOC(=O)C1=NN(c2cccc(Cl)c2)C2=NC(C)=C(C(=O)OC)C(c3cccs3)N12 (configuration not stated)	PPARg SRC2 recr 26.7 (no result: SRC1 TRFRET art, SRC3 TRFRET art)
O=C1NC2(CCCC2)N=C1c1ccc(Cl)cc1	none (no result: SRC1 TRFRET art, SRC3 TRFRET art)
N#Cc1ccccc1Sc1ccccc1C(=O)OCc1nnc(-c2ccccc2)o1	TR-FRET SRC-2 ct 2002 (no result: SRC1 TRFRET art, SRC3 TRFRET art)
S=C(NCCc1ccc(Cl)cc1)NC1CC1	none
CS(=O)(=O)N(CCC#N)Cc1ccc(/C=C2\C(=O)Nc3ccccc32)o1	none
COc1cccc(-c2csc(N3CCN(C(=S)Nc4ccc(Cl)cc4)CC3)n2)c1	TR-FRET SRC-2 ct 3147 (no result: SRC1 TRFRET art, SRC3 TRFRET art)
CCOc1ccc(N(Cc2ccccc2F)C2=NC3CS(=O)(=O)CC3S2)cc1 (configuration not stated)	none
CCc1ccccc1NC(=O)c1ccc([N+](=O)[O-])s1	none
O=C(CSc1nc2cc(Cl)ccc2s1)c1cc2ccccc2o1	TR-FRET SRC-2 ct 2199 (no result: SRC1 TRFRET art, SRC3 TRFRET art)
Cc1c(Cl)cccc1NC(=O)CNC(=O)c1ccccc1F	none
COCCOC(=O)c1c(C)oc2ccc(OC(=O)COc3c(F)c(F)c(F)c(F)c3F)cc12	none (no result: SRC1 TRFRET art, SRC3 TRFRET art)
CCOC(=O)c1sc(=NC(=O)CCSc2ccccc2)n(C)c1C	SRC3 TRFRET art 2393
Cc1ccnc2ccc(SC(F)(F)F)cc12	none
CCOC(=O)C(C)Oc1ccc(OCc2ccccc2)cc1 (configuration not stated)	none
CCOC(=O)C1=C(C)NC(SCC(=O)O)=NC1c1ccccc1 (configuration not stated)	PPARg SRC2 recr 40, TR-FRET SRC-2 ct 2481
O=C(CSc1nc2cccnc2n1Cc1ccccc1)NCc1ccco1	PPARg SRC-1 ag 34 (no result: SRC1 TRFRET art, SRC3 TRFRET art)
COc1ccccc1C(=O)N1c2ccccc2Sc2ccccc21	none
CCOc1ccc(-c2nn(-c3ccccc3)cc2/C=C2\SC(N)=NC2=O)cc1C	PPARg SRC3 recr 29.3 (no result: SRC1 TRFRET art, SRC3 TRFRET art)
COc1cc(CCN2C(=O)c3cccc4cccc(c34)C2=O)c(S(=O)(=O)N2CCC(C)CC2)cc1OC	none
CC(C)Nc1nc(NC(C)C)nc(SCCOC(=O)Nc2ccc(Cl)cc2Cl)n1	none
COc1cccc(-c2csc(N3CCN(C(=O)NC45CC6CC(CC(C6)C4)C5)CC3)n2)c1	TR-FRET SRC-2 ct 2123 (no result: SRC1 TRFRET art, SRC3 TRFRET art)
COc1ccc(-c2csc(N(CCc3ccc(OC)c(OC)c3)C(=O)COc3ccccc3)n2)cc1	TR-FRET SRC-2 ct 2007 (no result: SRC1 TRFRET art, SRC3 TRFRET art)
O=C(COC(=O)c1sc2cc(F)ccc2c1Cl)Nc1ncc(Cl)cc1Cl	none
COc1ccc(C2CC(c3ccccc3)=NN2C(=O)COC(=O)c2cccc(S(=O)(=O)N(C)C)c2)cc1 (configuration not stated)	SRC1 TRFRET art 2411, TR-FRET SRC-2 ct 2075, SRC3 TRFRET art 2064
C=CCN(CC=C)Cc1c(O)ccc2c1oc(=O)c1ccccc12	PPARg SRC-1 ag 21 (no result: SRC1 TRFRET art, SRC3 TRFRET art)
Cc1ccc(NCCNc2ccc(C)cc2)cc1	none (no result: SRC1 TRFRET art, SRC3 TRFRET art)
COC(=O)Cn1c(=NC(=O)c2nc3ccccc3s2)sc2cc(S(C)(=O)=O)ccc21	none
COc1ccc(-c2c(C#N)c(C)nc3c2C(=O)c2ccccc2-3)cc1	PPARg SRC-1 ag 24 (no result: SRC1 TRFRET art, SRC3 TRFRET art)
COc1cc(OC)cc(-n2nnnc2SCC(=O)Nc2ccc(C(C)=O)cc2)c1	PPARg SRC-1 ag 51.1 (no result: SRC1 TRFRET art, SRC3 TRFRET art)
O=C(CSc1nnc(Cc2ccccc2)n1-c1cccc(Cl)c1)NNC(=O)Cc1ccccc1	none
Cc1ccc(-c2csc3ncnc(-n4nnc5ccccc54)c23)cc1	SRC3 TRFRET art 2064
Cn1c(=O)n(C)c2cc(NC(=O)c3ccccc3[N+](=O)[O-])c(Br)cc21	TR-FRET SRC-2 ct 1997
COC(=O)c1ccc(/C=N/Nc2nc(N3CCCCC3)nc(N3CCCCC3)n2)cc1	none
O=C(Nc1nc(-c2ccc(S(=O)(=O)N3CCCC3)cc2)cs1)c1cccs1	none (no result: SRC1 TRFRET art, SRC3 TRFRET art)
COc1ccc(C2Nc3ccccc3C(=O)N2c2ccccc2)cc1CSc1ccccn1 (configuration not stated)	SRC3 TRFRET art 2243
COc1ccc(OC)c(NC(=O)CSc2nnc(N)s2)c1	PPARg SRC2 recr 22.8 (no result: SRC1 TRFRET art, SRC3 TRFRET art)
CCOc1ccc(-n2c3nc4ccccc4nc3c3c(=O)n(Cc4ccco4)cnc32)cc1	PPARg SRC-1 ag 45, PPARg SRC3 recr 84 (no result: SRC1 TRFRET art, SRC3 TRFRET art)
Cc1ccc(N2C(=O)C3CCC(c4ccccc4)CC3C2=O)cc1 (configuration not stated)	SRC1 TRFRET art 2647, PPARg SRC-1 ag 37.0

Screens (PubChem)
